Bioassay records: PubChem BioAssay, National Center for Advancing Translational Sciences (NCATS)
An excerpt weighted towards active compounds, which were near 17% of everything screened.
HT1080 IDH1KD tx = toxicity to HT-1080 IDH1 knockdown cells (counter line); HT-1080 IDH1 knockdown viability, ATP luminescence, 48 h; Potency, µM (highest dose often 46.1 µM), hits mostly cytotoxic; 360,000 compounds, 2% hits; AID 686971
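Using the IDH1-knockdown HT-1080 line run in the same batch and compound series as the NT line, viability after 48 h at 37 °C was determined by CellTiter-Glo luminescence and expressed as % activity.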
DT40 TDP1 CPT = DT40-hTDP1 cell growth loss with CPT; chicken DT40 Tdp1-/-;hTDP1 cells + 20 nM CPT, ATP luminescence, 48 h; Potency, µM (titrated, usually from 46.2 µM), actives largely listed as inhibitors; 420,000 compounds, 12% hits; further: nearly all actives have a fitted effect of over 55% in size
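Cell growth measured by CellTiter-Glo luminescence after a minimum 48 h, 37 C compound exposure with 20 nM CPT in Tdp1-knockout DT40 cells stably expressing hTDP1, seeded 400/well; qHTS titration format.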
DT40 TDP1 no CPT = qHTS for Inhibitors of human tyrosyl-DNA phosphodiesterase 1 (TDP1): qHTS in cells in absence of CPT; Potency, µM (titrated, usually from 46.2 µM), actives largely listed as inhibitors; DT40 Tdp1-/- hTDP1 cells, no CPT, ATP luminescence, 48 h; 420,000 compounds, 15% hits; AID 686978, 2013; further: nearly all actives have a fitted effect of over 55% in size
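Chicken DT40 Tdp1-/- cells complemented with human TDP1, screened without camptothecin (DMSO vehicle only), 400 cells/well. Compounds pin-transferred, cells incubated at 37 °C for at least 48 hr. Growth read as ATP-dependent luminescence (CellTiter-Glo, 30 min at RT).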
TGFb SMAD3 inh = inhibitors of TGF-b signaling; Potency, µM (top dose mostly 46.1 µM), hits mostly inhibitors; HepG2 CAGA-GFP TGF-b/SMAD3 reporter, GFP fluorescence, 18 h; TGF-beta stimulated, 500 pg/mL final; 410,000 compounds, 1.2% hits; further: nearly all actives have a fitted effect of over 65% in size
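Using HEPG2 CAGA-GFP reporter cells at 1000 cells/well, we pinned test compounds, stimulated with recombinant TGF-beta (500 pg/mL final) and measured total well GFP after 18 h.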
HT1080-NT tox = kills 2HG-producing HT-1080-NT fibrosarcoma cells; HT-1080-NT fibrosarcoma viability, CellTiter-Glo ATP luminescence, 48 h; 360,000 compounds, 1.6% hits; Potency, µM (top dose mostly 46.1 µM), hits mostly cytotoxic;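 further: NT is the 2HG producing partner of a matched IDH1 knockdown line; nearly all actives have a fitted effect of over 55% in size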
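Viability by CellTiter-Glo luminescence after 48 h compound exposure at 37C of HT-1080-NT cells (750/well, RPMI, 5% FBS). % activity scaled between DMSO wells and medium-only wells, then curve-fitted and categorized by curve class.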
HepG2 tox = counter-screen for TGF-b inhibitors: cytotoxicity in HepG2 cells; HepG2 CAGA-GFP viability, ATP luminescence, 18 h; Potency, µM (doses to about 46.1 µM), hits mostly cytotoxic; 410,000 compounds, 0.76% hits
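CellTiter-Glo luminescence gave cytotoxicity after 18 hours at 37 degrees C. The cells were HepG2 CAGA-GFP in 1% FBS DMEM, stimulated with 500 pg/mL TGF-beta after compound addition. %Activity was normalised to no-cell wells (complete cell-killing) and DMSO (no toxicity), and curves were fitted and classified.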
Large screens that a line does not name were inactive. The call rests on the fitted dose curve; in most records, active means well fitted curve in the direction sought with a large enough effect; inconclusive means small, poorly fitted or top-dose-only effect, or another doubt; inactive means no such curve, though single readings can be large; an effect the other way counts as inactive or inconclusive.

CCSc1nc2cc(S(=O)(=O)N3CCOCC3)ccc2o1	DT40 TDP1 CPT inconclusive, DT40 TDP1 no CPT inconclusive
Cc1cccc(NC(=O)c2sc(-n3nc(C)c(CCC(C)C)c3C)nc2C)c1	DT40 TDP1 CPT inconclusive, DT40 TDP1 no CPT inconclusive (no result: HT1080 IDH1KD tx, HT1080-NT tox)
Cc1cccc(S(=O)(=O)NC(=O)C2(C)CCN2C(=O)c2cccc(F)c2)c1 (centres undefined)	HT1080-NT tox inconclusive
COc1ccc(CC(=O)OC(C)C(=O)NCc2ccc3c(c2)OCO3)cc1OC (centres undefined)	none
O=C(CSc1nnc(-c2ccccc2)n1-c1ccccc1)c1ccc[nH]1	DT40 TDP1 CPT inconclusive, DT40 TDP1 no CPT inconclusive
O=C(Nc1ccc(Oc2ccccc2)nc1)C1CCN(Cc2ccccc2)CC1	DT40 TDP1 CPT inconclusive, HT1080-NT tox inconclusive
Cc1cc(C)c(C(=O)c2ccc(C(=O)N(C(C)C)C(C)C)cc2)c(C)c1	HT1080 IDH1KD tx inconclusive, DT40 TDP1 CPT 16.4µM, DT40 TDP1 no CPT 18.4µM, HT1080-NT tox inconclusive
C[C@H]1COC(=O)[C@H](NC(=O)OCC2c3ccccc3-c3ccccc32)C/C=C\C[C@H](CC(=O)N(CCO)Cc2ccccc2)C(=O)N1	DT40 TDP1 CPT 9.2µM, DT40 TDP1 no CPT 9.2µM, TGFb SMAD3 inh inconclusive
O=C(NC12CC3CC(CC(C3)C1)C2)c1cc2nc(-c3ccco3)cc(C(F)(F)F)n2n1	DT40 TDP1 CPT 21µM, DT40 TDP1 no CPT 26µM
CCNC(=O)c1cc2c(c(-c3cccc(-c4ccccc4F)c3)n1)[C@@H](CCO)N(C(=O)CC1CC1)C2	HT1080 IDH1KD tx inconclusive, DT40 TDP1 CPT 21µM, DT40 TDP1 no CPT inconclusive, HT1080-NT tox inconclusive (no result: TGFb SMAD3 inh, HepG2 tox)
N#CCCN(Cc1ccccc1)C(c1ccnc2ccccc12)c1nnnn1-c1ccc2c(c1)OCCO2 (centres undefined)	DT40 TDP1 CPT inconclusive (no result: TGFb SMAD3 inh, HepG2 tox)
O=C(CCc1ccc(S(=O)(=O)NCc2ccccc2)cc1)N1CCN(Cc2ccc3c(c2)OCO3)CC1	DT40 TDP1 CPT 32µM, DT40 TDP1 no CPT inconclusive
Cc1nc(Nc2ccc(S(=O)(=O)N3CCCCC3C)cc2)c2nnn(Cc3ccccc3)c2n1 (centres undefined)	DT40 TDP1 CPT inconclusive, DT40 TDP1 no CPT 23µM, TGFb SMAD3 inh inconclusive
OCCN1C2=NCCCN2c2ccccc21	none
CC(Oc1ccccc1)C(=O)NC1CC(C)(C)NC(C)(C)C1 (centres undefined)	none
O=C(N[C@H]1C/C=C\C[C@H](CC(=O)N(CCO)Cc2ccccc2)C(=O)N[C@@H](c2ccccc2)COC1=O)OCC1c2ccccc2-c2ccccc21	DT40 TDP1 CPT 7.3µM, DT40 TDP1 no CPT 13µM
CCC(c1nc2ccccc2[nH]1)n1c(-c2ccc3ccccc3c2)nc2ccccc21 (centres undefined)	DT40 TDP1 CPT inconclusive, DT40 TDP1 no CPT inconclusive (no result: TGFb SMAD3 inh, HepG2 tox)
O=C1C(Cl)=C(NCCc2ccccc2)C(=O)c2ccccc21	HT1080 IDH1KD tx inconclusive, DT40 TDP1 CPT 0.82µM, DT40 TDP1 no CPT 1.46µM, TGFb SMAD3 inh inconclusive, HT1080-NT tox 9.2µM
CCOC(=O)N1CCN(C(=O)c2ccc3c(=O)n(Cc4ccccc4)c(=S)[nH]c3c2)CC1	none
CCOC(=O)C1CCN(Cc2cc(C(C)C)c(O)c(C(C)C)c2)CC1	DT40 TDP1 CPT 9.2µM, DT40 TDP1 no CPT 9.2µM, TGFb SMAD3 inh inconclusive
CCc1ccc(NC(=O)C2CCCN(S(=O)(=O)c3cccc4cccnc34)C2)cc1 (centres undefined)	DT40 TDP1 CPT 18µM, DT40 TDP1 no CPT 16µM, TGFb SMAD3 inh 10µM (no result: HT1080 IDH1KD tx, HT1080-NT tox)
Cc1cnc(C(=O)NCc2c(C)ncc3c2CCN(C(=O)/C=C/c2cccs2)C3)cn1	DT40 TDP1 CPT 0.0046µM (no result: HT1080 IDH1KD tx, TGFb SMAD3 inh, HT1080-NT tox, HepG2 tox)
CC(C)CN(CC(C)C)C(=O)Nc1ccccc1F	none
COc1cccc(Nc2nc(C(N)C3CCCCC3)cs2)n1 (centres undefined)	HT1080 IDH1KD tx 16µM, DT40 TDP1 CPT inconclusive, DT40 TDP1 no CPT 23µM, TGFb SMAD3 inh inconclusive, HT1080-NT tox inconclusive, HepG2 tox 16µM
COc1ccc(-c2nc3sc(CCNS(=O)(=O)c4c(C)cc(C)cc4C)c(C)n3n2)cc1	DT40 TDP1 CPT inconclusive, DT40 TDP1 no CPT inconclusive, TGFb SMAD3 inh inconclusive (no result: HT1080 IDH1KD tx, HT1080-NT tox)
Nc1ncnc2c1ncn2-c1ccccc1Cl	none
N#C/C(=C\c1cccc([N+](=O)[O-])c1)c1nnc2n1CCCCC2	DT40 TDP1 CPT inconclusive, DT40 TDP1 no CPT inconclusive
C[N+]1(CC(=O)c2ccc(F)cc2)CCc2ccccc2C1 (centres undefined)	none (no result: HT1080 IDH1KD tx, HT1080-NT tox)
Cc1ccc(CNC(=O)[C@H](C)[C@H]2C[C@]2(C)[C@H](NC(=O)OCc2ccccc2)c2ccccc2)o1	DT40 TDP1 CPT inconclusive, DT40 TDP1 no CPT 16µM
CCn1c2ccccc2c2nc3cc(S(=O)(=O)N4CCOCC4)ccc3nc21	DT40 TDP1 CPT 15µM, DT40 TDP1 no CPT 13µM, TGFb SMAD3 inh inconclusive
CSc1cccc(NC(=O)N2CCN(c3cc(-c4noc(C)n4)ccc3C)CC2)c1	DT40 TDP1 CPT inconclusive, DT40 TDP1 no CPT inconclusive (no result: HT1080 IDH1KD tx, HT1080-NT tox)
CCCN1C(=O)CC(c2ccc(OC)c(OC)c2)C1=O (centres undefined)	none
Cc1ncoc1C(=O)NC1CCCc2c1cnn2-c1cc(F)cc(F)c1 (centres undefined)	DT40 TDP1 no CPT 26µM
Cc1noc(C)c1C(=O)N1CCC2(CC1)CCN(c1ncccn1)CC2	none (no result: HT1080 IDH1KD tx, TGFb SMAD3 inh, HT1080-NT tox, HepG2 tox)
